Screening results from PubChem.
NPC1 prom act = qHTS Assay for NPC1 Promoter Activators; Potency, µM (titrated, usually from 9.22 µM), for inactives: at the top dose activation, usual class: activators; Huh7 NPC1 promoter luciferase reporter, 24 h; 320,000 tested, 2.4% active; also: % of control where 0% means no effect; nearly all actives have a fitted effect of over 60% in size
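In 1536-well qHTS, Huh7 cells harboring an NPC1 promoter–luciferase construct received compound for 24 h; activation was quantified by luminescence following luciferase reagent addition.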
Rab9 promoter act = qHTS Assay for Rab9 Promoter Activators. Potency, µM (highest dose often 9.22 µM), for the others: at the highest dose activation, negative = inhibition, most hits filed as activators. AID 485297, 2010. 320,000 tested, 2.8% active. Huh7 Rab9 promoter-luciferase reporter, luminescence, 24 h; also: % of control where 0% means no effect; nearly all actives have a fitted effect of over 60% in size
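Huh7 cells stably carrying Rab9 promoter–luciferase reporter, plated 1500 cells/well, compound added after 2 h and incubated 24 h at 37 °C; luciferase luminescence then read after 10 min with detection reagent.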
FLuc counter = qHTS profiling assay for firefly luciferase inhibitor/activator using purifed enzyme and Km concentrations of substrates (counterscreen for miR-21 project); 360,000 tested, 6.9% active; Potency, µM (series often up to 57.5 µM), for the others: top-dose activity change, negative = inhibition, usual class: inhibitors; AID 588342, 2011; Luciferin 4-monooxygenase (Photinus pyralis), P08659; purified FLuc, Km substrates, luminescence inhibition;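 also: plate controls were vehicle for no effect and reference inhibitor for full effect; nearly all actives have a fitted effect of over 55% in size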
Target sequence (P08659 whole entry, looked up): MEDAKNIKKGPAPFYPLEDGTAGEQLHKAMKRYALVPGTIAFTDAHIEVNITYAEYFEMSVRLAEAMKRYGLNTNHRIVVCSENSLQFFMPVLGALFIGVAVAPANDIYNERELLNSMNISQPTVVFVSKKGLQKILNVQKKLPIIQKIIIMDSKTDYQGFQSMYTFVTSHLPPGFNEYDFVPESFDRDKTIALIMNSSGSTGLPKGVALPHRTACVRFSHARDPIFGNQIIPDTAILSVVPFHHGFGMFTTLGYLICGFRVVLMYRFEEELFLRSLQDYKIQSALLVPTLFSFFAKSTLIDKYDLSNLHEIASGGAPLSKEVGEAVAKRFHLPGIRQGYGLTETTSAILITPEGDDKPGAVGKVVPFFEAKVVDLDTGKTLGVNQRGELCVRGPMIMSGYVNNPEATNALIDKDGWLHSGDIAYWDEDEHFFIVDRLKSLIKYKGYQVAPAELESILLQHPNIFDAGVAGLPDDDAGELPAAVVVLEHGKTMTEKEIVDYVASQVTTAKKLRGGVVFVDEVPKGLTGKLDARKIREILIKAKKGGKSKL
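Biochemical qHTS of compounds, final roughly 60 µM downward over six points, against 10 nM purified firefly luciferase using Km concentrations of substrates (10 uM D-luciferin, 10 uM ATP) in Tris acetate pH 7.5 buffer; luminescence output.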
SMN2 splice up = qHTS Assay for Enhancers of SMN2 Splice Variant Expression | AID 1458, 2008 | 210,000 tested, 2.8% active | HEK293 SMN2-luciferase splicing reporter, luminescence, 30-36 h | Potency, µM (top dose mostly 46.1 µM), inactives show at the highest dose activity change, positive = activation, actives largely listed as activators; also: % of control where 0% means no effect; nearly all actives have a fitted effect of over 55% in size
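HEK293 cells carry an SMN2 minigene-luciferase reporter in which exon 7 inclusion puts luciferase in frame. Cells were seeded at 2000 cells/well, attached for 10-12 hours, then exposed to compounds for 30-36 hours at 37C before ONE-Glo luminescence.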
Luc counter = Counterscreen for Luciferase (Kinase-Glo TM) Inhibition. Kinase-Glo luciferase, ATP luminescence, 8 min. Potency, µM (highest dose often 38.3 µM), for inactives: at the highest dose activity change, negative = inhibition, usual class: inhibitors. 200,000 tested, 0.28% active; also: % is scaled to controls: 0 for no effect and ±100 for the full control effect; nearly all actives have a fitted effect of over 60% in size
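Recombinant Kinase-Glo luciferase, 10 uM ATP (linear range), luciferin; imidazole pH 7.2 / KCl / MgCl2 / Tween / BSA buffer; 8 min RT; luminescence.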
ELG1 genotox = qHTS screen for small molecules that induce genotoxicity in human embryonic kidney (HEK293T) cells expressing luciferase-tagged ELG1 | Potency, µM (highest dose often 46 µM), for the others: at the top dose activity change, positive = activation, usual class: activators | HEK293T ELG1-luciferase reporter, luminescence, 16 h | 330,000 tested, 1.3% active; also: % of control where 0% means no effect; nearly all actives have a fitted effect of over 60% in size
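HEK293T cells expressing luciferase-tagged ELG1 were exposed to compound or DMSO vehicle for 16 hr at 37 °C and 5% CO2. Luciferase activity was then measured with ONE-Glo after 30 min at room temperature.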
* = called active by the depositor; ? = inconclusive; . = no result shown; [ ] = another dose, or the depositor's remark. The list is not random: actives were taken first. Their share in the collection is about 7.3%. Calls follow the shape of the dose curve; as a rule, active = well fitted curve in the direction sought with a large enough effect; inconclusive = small, poorly fitted or top-dose-only effect, or another doubt; inactive = no such curve, though single readings can be large; an effect the other way counts as inactive or inconclusive. Potency is read from the fitted curve at half-maximal effect.

SMILES | NPC1 prom act | Rab9 promoter act | FLuc counter | SMN2 splice up | Luc counter | ELG1 genotox
O=C(NCc1ccccc1)c1csc2c1CCCCC2 | 0% | 8% | -5% | -15% | ? | 11%
COc1ccc(SC[C@H](CC(C)C)N2CCN(CCc3ccccc3)CCC2=O)cc1 | 14% | 0% | 19µM* | . | . | -3%
O=C(NCCSc1ccccn1)c1ccc(Cl)cc1 | 0.63µM* | 0.63µM* | 3.4µM* | 2.2µM* | 0% | ?
COc1ccc(CN2C(=O)C(C)Oc3ccccc32)cc1 (stereo not given) | 0% | -1% | 1% | . | . | 0%
COc1ccc2nc(NC(=O)CSc3nnc(-c4ccoc4C)n3C)sc2c1 | 2.8µM* | 3.5µM* | 2.7µM* | ? | -7% | 19%
CC(C)(C)c1ccc(C(=O)NNC(=O)CCC(=O)Nc2ccccc2)cc1 | 11% | 6% | 3.4µM* | . | . | 17%
COc1ccc(Br)cc1CN(C)CC(=O)Nc1c(Cl)ccc(C)c1Cl | -3% | -3% | 8% | . | . | -10%
COc1ccc(C(=O)Nc2ccc(OCC(=O)N3CCOCC3)cc2)c(OC)c1OC | -1% | 7% | 13µM* | . | . | 11%
COc1ccc(NC(=O)c2ccc(Cl)c(NC(=O)c3ccncc3)c2)cc1 | -2% | -2% | ? | . | -4% | -3%
CSc1ccc(-c2nnn(Cc3ccc(C)cc3)n2)cc1 | ? | ? | 11µM* | 18% | 14% | ?
CCOC(=O)c1c(NC(=O)COC(=O)CC(NC(C)=O)c2ccccc2)sc(C(=O)NC)c1C (stereo not given) | 1% | -4% | 5% | . | . | 2%
CN(C)c1ccc(/C=N/NC(=O)c2ccc(CN3CCOCC3)cc2)cc1Br | -13% | -1% | 19µM* | -38% | -3% | -5%
O=C(NCc1cccnc1)c1cccc(NS(=O)(=O)c2ccc(Br)cc2)c1 | -27% | -23% | 6% | . | . | -1%
Cc1nc(NCc2cccnc2)c2c3c(sc2n1)CC(C)CC3 (stereo not given) | 11% | 6% | 24µM* | -6% | 3% | 1%
C/C(=N\NC(=O)c1ccc(Cl)cc1)c1ccccn1 | ? | -20% | 7.6µM* | . | . | 3.3µM*
COC(=O)Cn1c(O)c(N=NC(=O)c2ccc3c(c2)OCO3)c2ccccc21 | ? | 30% | 0.95µM* | . | -13% | 9%
CSc1ccc(/C=C/C(=O)NC(=O)c2ccccc2O)cc1 | ? | 2.5µM* | 0.6µM* | 25µM* | -7% | 9.2µM*
O=C(OCc1nc2ccccc2s1)c1cccs1 | . | . | 2.7µM* | ? | -5% | .
O=C(COc1ccccc1Cl)N1CCc2ccccc2C1 | 15% | 28% | ? | . | . | 7%
COc1cccc(C=Nc2cccc3c(=O)[nH][nH]c(=O)c23)c1O | -3% | 0% | 0.6µM* | 9% | ? | ?
Cc1ccc(-c2noc(CCCC(=O)NCc3ccco3)n2)cc1 | . | . | -15% | -4% | . | .
Cn1c(-c2ccccc2)cc2onc(-c3ccccc3)c2c1=O | 0.079µM* | 40µM* | 0.17µM* | . | . | ?
Cc1ccccc1-c1cc2c(nn1)-c1ccccc1C2=O | 3.2µM* | 4µM* | 1.3µM* | ? | 5µM* | ?
N/C(=N\OC(=O)c1cc(-c2ccccc2)nc2ccccc12)c1ccccn1 | 10% | 14% | 9.5µM* | . | -4% | -8%
O=[n+]1c2c(n([O-])c3ccccc31)CCCC2 | -3% | -4% | 0% | 5% | 1% | 0%
Cc1cccnc1NC(=O)/C=C/c1ccc2c(c1)OCO2 | 2.5µM* | 2.8µM* | 19µM* | 16µM* | -4% | ?
COc1ccc(Nc2nc3ccccc3n3cnnc23)cc1Cl | -1% | 4% | ? | . | . | 12%
O=C(NNC(=O)c1ccccc1-c1ccccc1C(=O)O)c1cccc([N+](=O)[O-])c1 | -1% | -6% | 0% | 10% | -2% | 3%
